Structures are written as SMILES. A number with no mark means an inactive call. Records with an inconclusive call do not appear. Activity calls are given as the source filed them. Unless noted, calls come from the whole dose curve.

This passage reports Potency, activity change, positive = activation and outcome results from PubChem BioAssay (Tox21).

A short description of experiment [1]: qHTS assay to identify small molecule antagonists of the retinoic acid receptor (RAR) signaling pathway (AID 1159552; active = well fitted curve in the direction sought with a large enough effect in the repeat runs; an effect the other way counts as inactive or inconclusive; note: nearly all actives have a fitted effect of over 50% in size; note: potency is the fitted concentration of half-maximal effect). The procedure, abridged:
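Cells of the C3RL4 line were seeded, incubated overnight, then dosed with compounds in DMSO followed immediately by retinol (1 uM final). Six hours later luciferase detection reagent went in; signal was measured after 30 min at RT.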
On the technique in general: qHTS replaces the single test concentration by a dilution series.

The nature of experiment [2]: qHTS assay to identify small molecule agonists of the estrogen related receptor (ERR) signaling pathway from Tox21 library (AID 1224849). Note: nearly all actives have a fitted effect of over 15% in size. Particulars: ERR reporter cell line, ONE-Glo luciferase, 18 h; at 92.4 µM (top of the series) unless noted. The procedure, abridged:
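Six hours post-seeding at 37 C/5% CO2, ERR cells receive DMSO-solubilised compounds; after 18 h at 37 C, ONE-Glo reagent is applied and luminescence recorded.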

The nature of experiment [3]: qHTS assay to identify small molecule HDAC inhibitors (AID 1259364; active = well fitted curve in the direction sought with a large enough effect in the repeat runs; an effect the other way counts as inactive or inconclusive;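 note: wild-type HCT-116 cells with endogenous class I/II HDAC activity; top concentration of the series differs between compounds; nearly all actives have a fitted effect of over 45% in size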). The procedure, abridged: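 Relative class I and II HDAC activity is taken from the luminogenic signal in HCT-116 cells, with compound exposure 2 hr and reagent development 30 min at room temperature.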
Experiment [4] can be described thus: qHTS assay to identify small molecule agonists of the sonic hedgehog signaling (Shh) pathway (AID 1259368).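 Note: NIH/3T3-derived 3T3Gli1-Luc cells carrying a stable Gli1-driven firefly luciferase reporter; nearly all actives have a fitted effect of over 15% in size.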 The procedure, abridged:
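Mouse fibroblast (NIH/3T3) reporter cells with stably integrated Gli1-Luc were treated 24 hr with compound; firefly luciferase luminescence served as the read-out.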

A short description of experiment [5]: Caspase-3/7 induction in HepG2 cells by small molecules, qHTS assay (AID 1346978; active = well fitted curve in the direction sought with a large enough effect in the repeat runs; an effect the other way counts as inactive or inconclusive; note: nearly all actives have a fitted effect of over 15% in size). The method, boiled down: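 Wild-type HepG2 cells, 2,000/well, settled 5 hr at 37 C and 5% CO2, then compound-treated for 17 hr; caspase-3/7 activity read by luminescent Caspase-Glo 3/7 after 30 min at room temperature.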
Experiment [6] in a line: Caspase-3/7 induction in CHO-K1 cells by small molecules, qHTS assay (AID 1346980; active = well fitted curve in the direction sought with a large enough effect in the repeat runs; an effect the other way counts as inactive or inconclusive; note: nearly all actives have a fitted effect of over 15% in size). The procedure, abridged:
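Wild-type CHO-K1 cells exposed to compounds for 17hr at 37 C, 5% CO2. Caspase-3/7 activity then measured by Caspase-Glo 3/7 luminescence after 30min at room temperature.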

Experiment [7] has as its target Acetylcholinesterase (Homo sapiens) (UniProt P22303). In words: Acetylcholinesterase (AChE) small molecule antagonists: enzyme-based qHTS assay (AID 1347397). Note: nearly all actives have a fitted effect of over 55% in size. Note: potency is the fitted concentration of half-maximal effect. As to conditions: Potency: AChE enzyme activity inhibition; outcome: AChE enzyme activity inhibition. The procedure, abridged: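 Recombinant human AChE (50 mU/mL) preincubated with compound 30 min at room temperature; acetylthiocholine plus DTNB then added, and thiocholine formation read colorimetrically after 10 min at room temperature. DMSO served as vehicle control.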

Experiment [8] shares this target. As to the kind of experiment: Acetylcholinesterase (AChE) small molecule antagonists: fluorescence cell-based qHTS assay (AID 1347398). Note: nearly all actives have a fitted effect of over 50% in size. Particulars: Potency: AChE activity; outcome: AChE activity. The procedure, abridged: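 SH-SY5Y cells (2000/well), attached overnight, incubated with compound 30 min at 37 C. Acetylthiocholine plus Thiolite Green then added for 40 min at room temperature. Thiocholine fluorescence (Ex/Em 490/520 nm) reports cellular AChE activity.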

For experiment [9] the target is unchanged. In words: Acetylcholinesterase (AChE) small molecule antagonists: enzyme-based qHTS assay with human liver microsomes (AID 1347399). Note: nearly all actives have a fitted effect of over 60% in size. Particulars: Potency: qHTS inhibition; outcome: qHTS inhibition. The procedure, abridged:
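Recombinant human AChE (50 mU/mL in the enzyme mix) and human liver microsomes (0.25 mg/mL final) were preincubated with compound and NADPH (0.25 mg/mL final) for 30 min at 37 C. Acetylthiocholine/DTNB was then added; thiocholine was read colorimetrically after 10 min at room temperature.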

For experiment [10] the target is unchanged. In words: Acetylcholinesterase (AChE) small molecule antagonists: colormetric cell-based qHTS assay (AID 1347395). Note: nearly all actives have a fitted effect of over 30% in size. The procedure, abridged:
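Colorimetric read-out: DTNB detects thiocholine released when cellular AChE in SH-SY5Y cells hydrolyses acetylthiocholine. Cells attached overnight, received compound for 30 min at 37 C, then substrate mix for 90 min at 37 C.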

Experiment [11] is described as follows: qHTS assay for small molecule agonists of the p53 signaling pathway (AID 651631). Note: nearly all actives have a fitted effect of over 15% in size. The procedure, abridged: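 Read-out is beta-lactamase FRET fluorescence measured 2 h after substrate addition at room temperature, in HCT-116 cells with a p53 response element-driven reporter exposed to compounds for 16 h at 37 °C.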
In another experiment the target is Aromatase (Homo sapiens) (UniProt P11511). In words: qHTS assay to identify aromatase inhibitors (AID 743083; active = well fitted curve in the direction sought with a large enough effect in the repeat runs; an effect the other way counts as inactive or inconclusive; note: nearly all actives have a fitted effect of over 55% in size; note: potency is the fitted concentration of half-maximal effect).
Aromatase (Homo sapiens), sequence (P11511 whole entry, looked up): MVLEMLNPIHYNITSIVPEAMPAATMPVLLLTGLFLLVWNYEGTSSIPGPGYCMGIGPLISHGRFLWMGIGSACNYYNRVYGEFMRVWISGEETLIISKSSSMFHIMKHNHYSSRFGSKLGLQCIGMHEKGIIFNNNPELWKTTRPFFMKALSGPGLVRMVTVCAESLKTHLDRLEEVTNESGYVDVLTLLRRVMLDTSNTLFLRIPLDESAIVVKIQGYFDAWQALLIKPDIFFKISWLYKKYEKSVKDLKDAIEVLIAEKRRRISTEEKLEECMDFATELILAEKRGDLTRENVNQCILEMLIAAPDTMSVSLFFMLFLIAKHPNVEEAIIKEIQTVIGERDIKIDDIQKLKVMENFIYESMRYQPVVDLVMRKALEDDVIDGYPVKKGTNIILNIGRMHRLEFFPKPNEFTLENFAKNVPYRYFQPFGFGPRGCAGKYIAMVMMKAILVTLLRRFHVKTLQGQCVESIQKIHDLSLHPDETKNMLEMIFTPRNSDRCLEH
The target in experiment [12] is Aryl hydrocarbon receptor (Homo sapiens) (UniProt P35869). As to the kind of experiment: qHTS assay to identify small molecule that activate the aryl hydrocarbon receptor (AhR) signaling pathway (AID 743085; active = well fitted curve in the direction sought with a large enough effect in the repeat runs; an effect the other way counts as inactive or inconclusive). The procedure, abridged:
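Cell line HG2L7.5c1 (human hepatoma, 20× DRE-luc). Plated, 5 h 37C, compound/DMSO added, 24 h 37C. CellTiter-Fluor 30 min 37C → fluorescence; then ONE-Glo 30 min RT → luminescence.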

Experiment [13] in a line: qHTS assay to identify small molecule agonists of H2AX (AID 1224845; active = well fitted activation curve with a large enough effect in the signal ratio in the repeat runs, not every such curve was filed as active; the % refers to the signal ratio). The procedure, abridged: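 Wild-type CHO-K1 cells, plated overnight, exposed 3hr at 37C to 15 concentrations (0.76% DMSO final). Lysed, then HTRF anti-pH2AX (S139) cryptate and anti-H2AX-d2 antibodies, 24 hr room temperature; 665/620 nm emission read.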
Experiment [14] can be described thus: qHTS assay to identify small molecule antagonists of the estrogen related receptor (ERR) signaling pathway - cell viability counter screen (AID 1224818; active = well fitted curve in the direction sought with a large enough effect in the repeat runs; an effect the other way counts as inactive or inconclusive;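 note: viability measured after 17.5 h of compound exposure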). The method, boiled down:
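In the same ERR cell assay, compound-treated wells (17.5 h, 37 C) were multiplexed with a fluorogenic viability reagent, CellTiter-Fluor, read after 30 min to flag cytotoxic substances.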

Experiment [15] can be described thus: qHTS assay to identify small molecule antagonists of the estrogen related receptor (ERR) signaling pathway (AID 1224819; active = well fitted curve in the direction sought with a large enough effect in the repeat runs; an effect the other way counts as inactive or inconclusive;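 note: luminescence from an ERR-driven luciferase reporter measured with One-Glo reagent; nearly all actives have a fitted effect of over 50% in size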). The procedure, abridged: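 qHTS in ERR cells, 2,000/well, 1536 format. Cpd (DMSO) added after 6 h settle, 18 h 37 C. One-Glo luminescence, 30 min RT.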
A short description of experiment [16]: qHTS assay to identify small molecule agonists of the estrogen related receptor (ERR) signaling pathway (AID 1224820; active = well fitted curve in the direction sought with a large enough effect in the repeat runs; an effect the other way counts as inactive or inconclusive). The method, boiled down:
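Cells: ERR line from NTP, 2,000/well. Pre-incubation 6 h, 37 C/5% CO2. Compound (DMSO) pin transfer, 18 h 37 C. One-Glo, 30 min RT, luminescence.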

Experiment [17] relates to estrogen-related receptor alpha (ERRalpha) with PGC-1alpha coactivator, human. In words: qHTS assay to identify small molecule antagonists of the estrogen related receptor signaling pathway with the pleiotropic PPARgamma coactivator (PGC) (AID 1224821).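 Note: lower luminescence signal means antagonism of PGC/ERR signalling; nearly all actives have a fitted effect of over 50% in size.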 The procedure, abridged: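 Luminescent read-out (One-Glo, 30 min at room temperature) following 18 h treatment of PGC/ERR cells at 37 C with compounds delivered in DMSO. Cells had settled 6 h at 37 C/5% CO2 before dosing.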

The nature of experiment [18]: qHTS assay to identify small molecule antagonists of the estrogen related receptor signaling pathway with the pleiotropic PPARgamma coactivator (PGC) cell viability counter screen (AID 1224822; active = well fitted curve in the direction sought with a large enough effect in the repeat runs; an effect the other way counts as inactive or inconclusive). The procedure, abridged: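 Compounds in DMSO, with positive and negative controls, were applied to PGC/ERR cells (2,000/well) and left 17.5 h at 37 C before CellTiter-Fluor detection.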

Experiment [19] is described as follows: qHTS assay to identify small molecule agonists of the estrogen related receptor signaling pathway with the pleiotropic PPARgamma coactivator (PGC) (AID 1224823; active = well fitted curve in the direction sought with a large enough effect in the repeat runs; an effect the other way counts as inactive or inconclusive). The method, boiled down:
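Steps: plate PGC/ERR cells at 2,000 cells/well; incubate 6 h, 37 C/5% CO2; pin-transfer compounds (DMSO); incubate 18 h, 37 C; add One-Glo; 30 min RT; read luminescence.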
% is set by controls: 0 for no effect and ±100 for the full control effect.

Acetylcholinesterase (Homo sapiens), sequence (P22303 whole entry, looked up): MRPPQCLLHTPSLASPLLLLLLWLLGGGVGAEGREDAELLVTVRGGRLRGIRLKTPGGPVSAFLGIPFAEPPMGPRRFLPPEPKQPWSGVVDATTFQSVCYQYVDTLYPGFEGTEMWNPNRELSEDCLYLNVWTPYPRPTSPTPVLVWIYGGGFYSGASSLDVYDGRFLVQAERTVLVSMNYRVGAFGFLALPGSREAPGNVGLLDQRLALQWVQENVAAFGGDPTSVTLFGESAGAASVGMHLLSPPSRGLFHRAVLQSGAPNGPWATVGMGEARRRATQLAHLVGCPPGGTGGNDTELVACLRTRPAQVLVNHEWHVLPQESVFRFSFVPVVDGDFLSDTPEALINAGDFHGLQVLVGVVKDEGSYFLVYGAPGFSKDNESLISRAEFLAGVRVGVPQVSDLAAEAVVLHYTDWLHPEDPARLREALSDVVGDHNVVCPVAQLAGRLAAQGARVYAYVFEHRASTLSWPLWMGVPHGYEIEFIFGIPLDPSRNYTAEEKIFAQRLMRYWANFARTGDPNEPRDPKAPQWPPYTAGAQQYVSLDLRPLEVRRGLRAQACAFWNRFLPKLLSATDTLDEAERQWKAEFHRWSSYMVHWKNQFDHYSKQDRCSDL
Aryl hydrocarbon receptor (Homo sapiens), sequence (P35869 whole entry, looked up): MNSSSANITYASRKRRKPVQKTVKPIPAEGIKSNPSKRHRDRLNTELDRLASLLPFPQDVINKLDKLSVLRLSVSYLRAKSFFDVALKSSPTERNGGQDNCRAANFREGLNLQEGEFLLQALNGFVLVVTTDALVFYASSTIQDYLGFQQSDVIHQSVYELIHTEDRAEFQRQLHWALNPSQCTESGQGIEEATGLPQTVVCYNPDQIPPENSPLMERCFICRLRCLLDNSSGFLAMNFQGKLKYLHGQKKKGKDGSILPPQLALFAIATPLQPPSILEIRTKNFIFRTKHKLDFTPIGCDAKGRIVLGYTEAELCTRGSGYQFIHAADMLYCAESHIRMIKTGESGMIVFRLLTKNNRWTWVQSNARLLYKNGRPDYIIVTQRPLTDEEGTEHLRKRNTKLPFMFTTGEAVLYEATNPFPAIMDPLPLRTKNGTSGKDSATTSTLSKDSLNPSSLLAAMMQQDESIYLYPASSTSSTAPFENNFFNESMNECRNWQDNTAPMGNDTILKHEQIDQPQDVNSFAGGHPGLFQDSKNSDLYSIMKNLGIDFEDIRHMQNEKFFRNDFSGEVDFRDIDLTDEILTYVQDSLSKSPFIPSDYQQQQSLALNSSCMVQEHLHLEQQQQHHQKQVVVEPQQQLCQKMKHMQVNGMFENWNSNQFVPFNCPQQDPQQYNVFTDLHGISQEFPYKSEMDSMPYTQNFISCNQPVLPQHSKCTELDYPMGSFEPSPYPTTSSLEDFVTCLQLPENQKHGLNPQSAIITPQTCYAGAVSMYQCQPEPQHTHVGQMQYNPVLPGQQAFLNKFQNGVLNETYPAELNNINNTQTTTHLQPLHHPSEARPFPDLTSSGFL

As for `Cc1cc(C)c(C(=O)P(=O)(c2ccccc2)c2ccccc2)c(C)c1`, the Potency result in experiment [1], in experiment [5], in experiment [7], in experiment [8] and in experiment [9] was “inactive” throughout. In addition, in experiment [2], the activity change, positive = activation is -54.9%. Also, the compound was called inactive in experiment [3], in experiment [4] and in [6].
Turning to `O=C(c1ccc(Cl)cc1)c1ccc(Cl)cc1`, the Potency entry in [5], in experiment [10], in experiment [7] and in [9] was “inactive” each time.
Consider `Cc1c(N)cccc1[N+](=O)[O-]`, for which the Potency entry (in experiment [11]; in the experiment with Aromatase (Homo sapiens); in experiment [1]; in [10]; in experiment [7]; in [8]) was “inactive” each time. In addition, the Potency result in experiment [9] was “inactive”.
Consider `O=C1C(I)=CC(=C(c2cc(I)c(O)c(I)c2)c2ccccc2C(=O)O)C=C1I`, for which the Potency entry (in the experiment with Aromatase (Homo sapiens); in [12]; in experiment [1]; in experiment [13]; in [5]; in experiment [10]) was “inactive” each time. The Potency entry in [8] and in experiment [9] was “inactive” in each case. The compound was called inactive in experiment [3], in [4] and in [6]. Further, the Potency in [7] is 34.7 µM (active).
As to `C=CC(=O)OCCCC`, the Potency entry (in [11]; in the experiment with Aromatase (Homo sapiens); in [10]; in experiment [7]; in experiment [8]; in experiment [9]) was “inactive” throughout.
As to `O=[N+]([O-])c1c(Cl)c(Cl)cc(Cl)c1Cl`, the Potency result in [12], in [1], in [14], in experiment [15], in experiment [16] and in experiment [17] was “inactive” in each case. Moreover, the Potency result in experiment [18], in [19], in experiment [5], in [10], in [7] and in experiment [8] was “inactive” each time. In addition, the Potency result in [9] was “inactive”. For the same compound, the activity change, positive = activation in experiment [2] is 0.621%. Moreover, the compound was called inactive in [3], in [4] and in experiment [6].
In the case of `OCC(c1ccc(Cl)cc1)c1ccc(Cl)cc1`, the Potency was 30.6 µM (active) with Aromatase (Homo sapiens) and 43.3 µM (active) in experiment [1]. For the same compound, the Potency entry in [12], in experiment [13], in experiment [10], in [7], in experiment [8] and in experiment [9] was “inactive” in each case. Further, the result in experiment [3], in experiment [4] and in experiment [6] was inactive.
`O=[N+]([O-])c1cc(C(F)(F)F)ccc1Cl`: the Potency entry (in the experiment with Aromatase (Homo sapiens); in [10]; in experiment [7]; in experiment [8]; in experiment [9]) was “inactive” each time. For the same compound, the activity change, positive = activation in experiment [2] is -5.28%.
Consider `O=C(c1ccccc1)C(Cl)Cl`, for which the Potency in experiment [1] was 24.3 µM (active). For the same compound, the Potency result in [13], in [5], in experiment [10], in experiment [7], in [8] and in experiment [9] was “inactive” in each case. Moreover, the activity change, positive = activation in [2] is -27.3%. For the same compound, the compound was classed as inactive in experiment [3], in [4] and in experiment [6].
As to `Nc1ccc([N+](=O)[O-])cc1`, the Potency result (in the experiment with Aromatase (Homo sapiens); in experiment [16]; in experiment [17]; in experiment [18]; in experiment [19]; in experiment [13]) was “inactive” each time. Moreover, the Potency result in experiment [10], in [7], in experiment [8] and in experiment [9] was “inactive” in each case. For the same compound, the activity change, positive = activation in experiment [2] is -29.9%. In addition, the result in experiment [3], in experiment [4] and in experiment [6] was inactive.
For the compound `CC1COC(Cn2cncn2)(c2ccc(Oc3ccc(Cl)cc3)cc2Cl)O1` (centres undefined), in the experiment with Aromatase (Homo sapiens), the Potency was 30.6 µM (active). For the same compound, the Potency result in experiment [12], in experiment [1], in [5], in [10], in [7] and in experiment [8] was “inactive” each time. Besides, the Potency entry in [9] is “inactive”. Moreover, in [2], the activity change, positive = activation was -64.8%. Besides, the result in experiment [3], in [4] and in [6] was inactive.
